This note sets out measurements from PubChem BioAssay (NCATS).

The structures appear in SMILES notation. A number with no mark means an inactive call. Records with an inconclusive call do not appear. Active and inactive are the calls of the source. Unless noted, calls come from the whole dose curve; as a rule, active = well fitted curve in the direction sought with a large enough effect; inconclusive = small, poorly fitted or top-dose-only effect, or another doubt; inactive = no such curve, though single readings can be large; an effect the other way counts as inactive or inconclusive.

Test [1] has as its target 3',5'-cyclic-AMP phosphodiesterase 4B (Homo sapiens) (UniProt Q07343). The test is described as follows: qHTS Assay for Inhibitors of PDE-IV (AID 607; active = well fitted activation curve with a large enough effect in the main read-out, with a control signal flat, not every such curve was filed as active; note: % of control where 0% means no effect). The note with it: HEK293 ACTOne CNG channel cells, membrane potential fluorescence; series mostly up to 22.9 µM. In a few lines:
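ACTOne HEK293 cells carry a modified cAMP-gated CNG channel and express endogenous PDE4; plated 1000 cells/well, compounds up to 22.9 uM final. Membrane-potential dye fluorescence (ex 535/em 590) was read; parental cells received 10 uM forskolin + 100 uM RO 20-1724.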

The nature of test [2]: Cell Viability - N2a (AID 540).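 For activity change, negative = cytotoxicity: plate controls were DMSO alone for no effect and tamoxifen control for full effect.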 Note: nearly all actives have a fitted effect of over 45% in size. Note: potency is the fitted concentration of half-maximal effect. Particulars: N2a mouse neuroblastoma cell viability; activity change, negative = cytotoxicity: at 92.2 µM (top of the series). In a few lines: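 Mouse neuroblastoma N2a cells (1500/well) were preincubated 5 hr at 37 °C, then exposed to compounds for 40 hr at 37 °C in complete medium. Viability was read as intracellular ATP by CellTiter-Glo luminescence; AC50 from Hill fits.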

The nature of test [3]: Cell Viability - NIH 3T3 (AID 541).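 For activity change, negative = cytotoxicity: plate controls were DMSO alone for no effect and tamoxifen positive control for full effect.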 Note: nearly all actives have a fitted effect of over 25% in size. Note: potency is the fitted concentration of half-maximal effect. Particulars: NIH 3T3 cell viability, qHTS; activity change, negative = cytotoxicity: at 92.2 µM (top of the series). In a few lines: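 NIH 3T3 mouse embryo fibroblasts (1000 cells/well) were plated in complete medium and treated with compound for 40 hr at 37 °C. Viability was read as intracellular ATP by CellTiter-Glo luminescence; AC50 values came from Hill-equation fits of concentration-response data.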

Test [4] is described as follows: Cell Viability - HUV-EC-C (AID 542). Note: % is set by controls: 0 for no effect and ±100 for the full control effect; nearly all actives have a fitted effect of over 35% in size. The note with it: HUV-EC-C endothelial cell viability, qHTS; series mostly up to 92.2 µM. The method in brief:
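HUV-EC-C normal human vascular endothelial cells, 1000 cells/well, pre-incubated 5 hr at 37 °C, then exposed to compounds for 40 hr at 37 °C in complete medium. Viability measured as intracellular ATP by CellTiter-Glo luminescence; AC50 from Hill fits.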

Test [5] is described as follows: Cell Viability - H-4-II-E (AID 543). Note: nearly all actives have a fitted effect of over 35% in size. Note: potency is the fitted concentration of half-maximal effect. The note with it: H-4-II-E rat hepatoma viability; series mostly up to 92.2 µM. In a few lines: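 Rat hepatoma H-4-II-E cells (1500/well) were plated, incubated 5 hr at 37 °C, then exposed to compounds for 40 hr at 37 °C. Cellular ATP was read by CellTiter-Glo luminescence; AC50 came from Hill-equation fits of concentration-response data.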

The nature of test [6]: Cell Viability - SH-SY5Y (AID 544). Note: nearly all actives have a fitted effect of over 55% in size. Note: potency is the fitted concentration of half-maximal effect. The note with it: SH-SY5Y neuroblastoma cell viability; viability change, negative = cytotoxic: at 92.2 µM (top of the series). In a few lines:
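Human neuroblastoma SH-SY5Y cells (1500/well) in complete medium were exposed to compounds for 40 hr at 37 °C; intracellular ATP was then quantified by CellTiter-Glo luminescence after 20 min at room temperature. AC50 came from Hill-equation concentration-response fits.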

A short description of test [7]: Cell Viability - Renal Proximal Tubule (AID 545). Note: nearly all actives have a fitted effect of over 40% in size. Note: potency is the fitted concentration of half-maximal effect. The note with it: renal proximal tubule cells viability, primary cells of rat origin; activity change, negative = cytotoxicity: at 91.7 µM (top of the series). In a few lines:
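In this qHTS format, normal rat kidney-derived proximal tubule cells in complete culture medium receive compound titrations, then sit 40 hours at 37 °C before luciferase-based ATP quantitation; potency is reported as AC50 from concentration-response curves.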

Test [8] in a line: Cellular Toxicity (caspase-3) HepG2 (AID 654).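 Note: cells exposed to compound for 16 hours before reading; 0% = DMSO alone and 100% = caspase signal from 100 µM tamoxifen.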 Particulars: HepG2 caspase-3 activation, luminescence, 0% = DMSO only, 100% = tamoxifen; series mostly up to 92.2 µM. The method in brief:
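HepG2 cells (1500/well) in complete medium were treated with compounds for 16 hr at 37 °C. Caspase-3/7 activity was then read as luminescence from peptide-aminoluciferin cleavage. AC50 came from Hill fits, normalized to DMSO and 100 uM tamoxifen.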

The nature of test [9]: Cellular Toxicity (caspase-3) Jurkat (AID 655).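 Note: cells exposed to compound for 16 h at 37 °C before reading.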 Particulars: Jurkat caspase-3 activation, luminescence; series mostly up to 92.2 µM. In a few lines:
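qHTS in human Jurkat T-cell leukemia line: 16 hr compound treatment at 37 °C, caspase-3/7 activity measured by Caspase-Glo luminescence. AC50 derived from Hill equation.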

The nature of test [10]: Cellular Toxicity (caspase-3) HUV-EC-C (AID 656). The note with it: HUV-EC-C cells, caspase-3 activation (apoptosis), vehicle = 0, 100 µM tamoxifen = 100%; series mostly up to 92.2 µM. The method in brief: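 Concentration-dependent caspase 3/7 induction was assessed in HUV-EC-C cells exposed for 16 hours. Data scaled between DMSO and tamoxifen (100 uM) controls.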
The nature of test [11]: Cellular Toxicity (caspase-3) SHSY5Y (AID 657). Particulars: SH-SY5Y caspase-3 activation; series mostly up to 91.7 µM. In a few lines: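 Readout: caspase-cleaved peptide-aminoluciferin substrate driving luciferase light in SH-SY5Y neuroblastoma cells after 16 h treatment. Response normalized to DMSO and 10 uM staurosporine controls.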
Test [12] is described as follows: Cellular Toxicity (caspase-3) BJ (AID 658). The note with it: BJ fibroblasts, luminescence, normalized: DMSO 0%, staurosporine 100%; series mostly up to 91.7 µM. In a few lines: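 BJ human foreskin fibroblasts, 1000 cells/well, treated 16 hours at 37 °C in complete medium; caspase 3/7 activity by Caspase-Glo luminescence after 1 hr at room temperature. Normalized to DMSO and 10 uM staurosporine; AC50 from Hill fits.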

Test [13] is described as follows: Cellular Toxicity (caspase-3) MRC-5 (AID 659). The note with it: MRC-5 cells, luminescence, normalized: DMSO 0%, 10 µM staurosporine 100%; series mostly up to 91.7 µM. In a few lines:
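MRC-5 human normal lung fibroblasts, 1500 cells/well, treated 16 h at 37 °C in complete medium. Caspase 3/7 measured by Caspase-Glo luminescence after 1 h at room temperature. Normalized to DMSO and 10 uM staurosporine; AC50 from Hill fit.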

Test [14] in a line: Cellular Toxicity (caspase-3) Mesangial (AID 660). Particulars: mesangial cells, normalized: DMSO 0%, 100 µM tamoxifen 100%; series mostly up to 91.7 µM. In a few lines:
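Human renal glomerular mesangial cells (1000/well) were treated with compounds for 16 h at 37 °C in complete medium, then caspase 3/7 activity was read by Caspase-Glo luminescence. Data were normalized to DMSO and 100 uM tamoxifen; AC50 from Hill fits.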

Test [15] can be described thus: Cellular Toxicity (caspase-3) SK-N-SH (AID 661). Particulars: SK-N-SH caspase-3 activation, qHTS, DMSO as zero, staurosporine as full; series mostly up to 91.7 µM. In a few lines: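 SK-N-SH human neuroblastoma cells (1500/well) were treated with compounds for 16 hr at 37 °C in complete medium; caspase 3/7 activity was read by Caspase-Glo luminescence. AC50 came from Hill fits of data normalized to DMSO and 10 uM staurosporine.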

A short description of test [16]: Cellular Toxicity (caspase-3) H-4-II-E (AID 663).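 Note: cells exposed to compound for 16 hr before readout.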 Particulars: H-4-II-E rat hepatoma; Potency: caspase-3 activation; series mostly up to 92.2 µM. The method in brief:
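Rat hepatoma H-4-II-E cells (1500/well) plated 5 hr, then exposed to compound titrations for 16 hr at 37 °C. Caspase-Glo 3/7 luminescence read after 20 min at RT; data normalized to DMSO and 100 uM tamoxifen, AC50 from Hill fits.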

The nature of test [17]: Cellular Toxicity (caspase-3) Hek293 (AID 664).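 Note: cells exposed to compound for 16 h at 37 °C before readout.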 The note with it: HEK293 caspase-3 activation, DMSO = 0%, 100 µM tamoxifen = 100%; series mostly up to 92.2 µM. In a few lines:
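HEK293 cells were exposed to compounds in complete medium for 16 hr at 37 °C, then caspase-3/7 activity was read by Caspase-Glo 3/7 luminescence after 20 min at room temperature. Data normalized to DMSO and 100 uM tamoxifen; AC50 from Hill fits.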

The nature of test [18]: Cellular Toxicity (caspase-3) N2a (AID 665).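 Note: compound exposure lasted 16 h at 37 °C before readout.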 Particulars: N2a cells, luminescence, normalized: DMSO 0%, 10 µM staurosporine 100%; series mostly up to 92.2 µM. The method in brief: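 Mouse N2a neuroblastoma cells (1500/well) were treated with compounds for 16 h at 37 °C, then caspase-3/7 activity was read by Caspase-Glo luminescence after 1 h at room temperature. Data were normalized to DMSO and 10 uM staurosporine; AC50 from Hill fits.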

3',5'-cyclic-AMP phosphodiesterase 4B (Homo sapiens), sequence (Q07343 whole entry, looked up): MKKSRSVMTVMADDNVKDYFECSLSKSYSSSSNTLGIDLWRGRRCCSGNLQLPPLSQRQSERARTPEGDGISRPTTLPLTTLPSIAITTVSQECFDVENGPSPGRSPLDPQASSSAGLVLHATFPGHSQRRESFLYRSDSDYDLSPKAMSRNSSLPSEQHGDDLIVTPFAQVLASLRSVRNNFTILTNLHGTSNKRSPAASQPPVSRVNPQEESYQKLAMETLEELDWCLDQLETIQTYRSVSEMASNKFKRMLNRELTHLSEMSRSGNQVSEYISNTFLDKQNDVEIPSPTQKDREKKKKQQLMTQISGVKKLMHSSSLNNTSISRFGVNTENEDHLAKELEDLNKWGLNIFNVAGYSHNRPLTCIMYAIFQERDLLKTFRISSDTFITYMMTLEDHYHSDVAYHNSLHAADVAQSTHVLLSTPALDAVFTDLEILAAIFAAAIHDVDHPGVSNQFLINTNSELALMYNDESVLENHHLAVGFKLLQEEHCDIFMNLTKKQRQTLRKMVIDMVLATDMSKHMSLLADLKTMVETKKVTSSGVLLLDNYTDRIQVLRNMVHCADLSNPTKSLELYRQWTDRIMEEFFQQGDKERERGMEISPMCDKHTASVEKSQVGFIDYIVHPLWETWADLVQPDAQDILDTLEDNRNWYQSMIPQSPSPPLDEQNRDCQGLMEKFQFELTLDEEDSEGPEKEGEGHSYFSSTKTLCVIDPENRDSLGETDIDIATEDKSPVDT

Turning to `C[N+](C)(C)CCO`, the molecule was called inactive in test [1].

With `Cc1ccc(O)cc1`, the Potency entry in [2], in test [4], in test [5], in test [6], in [7] and in test [9] was “inactive” throughout. Further, the Potency entry in test [11] and in test [16] was “inactive” throughout. Besides, in test [3], the activity change, negative = cytotoxicity is -11.4%. In addition, the call in [8], in [10], in [12], in test [13], in test [14] and in [15] was inactive. The call in [17] and in test [18] was inactive.

Turning to `CCCC(=O)c1cc(O)c(O)cc1O`, the Potency result in [4], in [5], in test [7], in test [9], in test [11] and in [16] was “inactive” each time. In test [6], the viability change, negative = cytotoxic was -93.1% (active). For the same molecule, the molecule was called inactive in test [8], in test [10], in [12], in test [13], in test [14] and in [15]. In addition, the outcome in test [17] and in test [18] was inactive.

Regarding `Brc1ccccc1-c1ccccc1`, the Potency entry in [2], in test [4], in test [5], in test [6], in test [7] and in test [9] was “inactive” throughout. Further, the Potency result in test [11] and in test [16] was “inactive” throughout. Besides, the activity change, negative = cytotoxicity in [3] was 3.13%. The molecule was called inactive in test [8], in [10], in [12], in [13], in test [14] and in test [15]. The call in test [17] and in test [18] was inactive.

In the case of `COc1cc(C=O)ccc1O`, the Potency result in [2], in test [4], in [5], in test [6], in test [7] and in test [9] was “inactive” in each case. For the same molecule, the Potency entry in [11] and in test [16] was “inactive” in each case. For the same molecule, the activity change, negative = cytotoxicity in test [3] was -22.1%. Moreover, the molecule was classed as inactive in [8], in [10], in test [12], in test [13], in test [14] and in test [15]. Besides, the outcome in test [17] and in test [18] was inactive.

As for `Nc1cccc2c(N)cccc12`, the Potency result in [2], in test [4], in test [5], in [7], in test [9] and in [11] was “inactive” throughout. Further, the Potency result in [16] is “inactive”. For the same molecule, the molecule was classed as inactive in test [8], in test [10], in test [12], in test [13], in test [14] and in [15]. The result in test [17] and in test [18] was inactive.

Take `CCCCCCCCCCCCCCCC[n+]1ccccc1`: the Potency in [2] was 0.398 µM (active); in [3], 25.1 µM (active); in test [5], 3.98 µM (active); in [6] it was 25.1 µM (active); in test [7], 31.6 µM (active). For the same molecule, the molecule was called inactive in test [10], in [14] and in [17]. Further, the Potency result in test [11] is “inactive”.
